Reference: PubChem BioAssay AID624094 (National Center for Advancing Translational Sciences (NCATS), 2012)
Inconclusive results are not listed. Values without a mark were called inactive. Active and inactive are the calls of the source. The call rests on the fitted dose curve; in most records, active means well fitted inhibition curve with a large enough effect; inconclusive means small, poorly fitted or top-dose-only effect; inactive means flat fitted curve, though single readings scatter.

molecular target: Dual specificity protein kinase CLK4 (Homo sapiens) (UniProt Q9HAZ1); test: Confirmation Assay for Inhibitors of Clk4 (Kinase-Glo Assay): KU probe; details: recombinant Clk4, Kinase-Glo ATP luminescence; series mostly up to 76.9 µM; activity, negative = inhibition: at the top concentration
Method: NIH Molecular Libraries Probe Production Centers Network [MLPCN] NIH Chemical Genomics Center [NCGC] MLPCN Grant: 1R03MH084827-01 Assay Submitter (PI): Tom Misteli NCGC Assay Overview: Clk4 (Invitrogen, cat# PV3839) was assayed using ATP and the RS repeat peptide (AnaSpec cat # 61722) as substrates. Following the Clk4 reaction, the remaining ATP levels were detected using Promega Kinase-Glo technology wherein the remaining ATP from the kinase reaction is detected using Ultra-Glo luciferase and D-luciferin which generates a bioluminescence signal from the ATP.
NCGC Assay Protocol Summary: Two uL/well of substrate-buffer solution (100 uM RS peptide, 1 uM ATP, 25 mM Tris pH7.5, 10 mM MgCl2, 0.5 mM EGTA, 2.5 mM DTT, 0.01% Triton X-100 final concentration) was dispensed into 1536-well, assay plates (Greiner, solid white medium-binding plates) with Aurora Discovery BioRAPTR Flying Reagent Dispenser (FRD; Beckton-Dickenson). Using a Kalypsys pin tool equipped with a 1536-pin tool, 23 nL of compound solution was transferred to the assay plate. One uL/ well Clk4-buffer solution (25 nM Clk4, 25 mM Tris pH 7.5, 10 mM MgCl2, 0.5 mM EGTA, 2.5 mM DTT, 0.01% Triton X-100, final concentrations) was then added using the FRD yielding a total kinase reaction volume of 3 uL/ well. After 4.5 hours of room temperature incubation, 3 uL Kinase-Glo reagent was added for a final assay volume of 6 uL/ well. Luminescence was detected with the ViewLux plate reader (Perkin Elmer, Waltham, MA) after 5 min incubation using a 5 second exposure time and 2x binning.

Dual specificity protein kinase CLK4 (Homo sapiens), sequence (Q9HAZ1 whole entry, looked up): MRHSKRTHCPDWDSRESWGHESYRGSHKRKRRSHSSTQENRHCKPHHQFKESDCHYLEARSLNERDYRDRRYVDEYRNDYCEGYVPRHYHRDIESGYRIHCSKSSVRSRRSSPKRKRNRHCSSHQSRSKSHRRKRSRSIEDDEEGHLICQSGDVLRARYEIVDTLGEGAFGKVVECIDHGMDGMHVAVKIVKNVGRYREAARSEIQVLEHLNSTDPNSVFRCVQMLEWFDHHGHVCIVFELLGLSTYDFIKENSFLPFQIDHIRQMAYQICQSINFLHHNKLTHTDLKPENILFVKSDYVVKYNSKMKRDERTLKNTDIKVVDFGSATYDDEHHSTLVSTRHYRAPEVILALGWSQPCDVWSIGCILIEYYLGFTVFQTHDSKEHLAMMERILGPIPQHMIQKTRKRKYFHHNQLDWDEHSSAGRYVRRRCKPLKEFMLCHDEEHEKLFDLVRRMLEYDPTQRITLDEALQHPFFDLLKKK

SMILES | Potency | activity, negative = inhibition [%]
Brc1cncc(CNc2ccnc(-c3ccc4c(c3)OCO4)n2)c1 | 8230 nM (active) | 
Fc1cc(CNc2ccnc(-c3ccc4c(c3)OCO4)n2)cc(F)c1F | 23200 nM (active) | 
Fc1cncc(CNc2ccnc(-c3ccc4c(c3)OCO4)n2)c1 | 8230 nM (active) | 
Clc1cc(Cl)cc(CNc2cc(-c3ccc4c(c3)OCO4)ncn2)c1 | 1640 nM (active) | 
CN(C)c1ccc(-c2nccc(NCc3ccccc3)n2)cc1 |  | -7.91
Cc1noc(C)c1-c1nccc(NCc2ccc(Cl)cc2)n1 |  | -9.2
CCNC(=O)c1ccc(-c2ccc3ncnc(NCC4CCCO4)c3c2)o1 (stereo not given) | 328 nM (active) | 
Clc1ccc(CNc2nccc(-c3ccc4c(c3)OCCO4)n2)cc1Cl | 116 nM (active) | 
COc1ccc(-c2ccnc(NCc3ccc(Cl)c(Cl)c3)n2)cc1 | 184 nM (active) | 
c1cncc(CNc2nccc(-c3ccc4[nH]ncc4c3)n2)c1 | 26 nM (active) | 
Brc1ccc(CNc2nccc(-c3ccc4c(c3)OCO4)n2)cc1Br | 82.3 nM (active) | 
Cc1c(-c2ccnc(NCc3ccc(Cl)cc3)n2)sc(=O)n1C | 58.2 nM (active) | 
Clc1ccc(CNc2nccc(-c3ccc4cn[nH]c4c3)n2)cc1Cl | 5820 nM (active) | 
c1cncc(CNc2ccnc(-c3ccc4cn[nH]c4c3)n2)c1 | 292 nM (active) | 
COc1ccc(-c2ccnc(NCc3ccc(Cl)cc3)n2)cc1 | 184 nM (active) | 
c1coc(-c2ccnc(-c3ccc4c(c3)OCO4)n2)c1 | 8230 nM (active) | 
CN(C)c1ccc(-c2nccc(NCc3cccs3)n2)cc1 | 9230 nM (active) | 
CC(C)(C)CNc1ncnc2ccc(-c3ccc4c(c3)OCO4)cc12 | 65.4 nM (active) | 
Clc1ccc(CNc2ccnc(-c3cccnc3)n2)cc1Cl | 13000 nM (active) | 
CN(CC1CCCCC1)c1ncnc2ccc(-c3ccc4c(c3)OCO4)cc12 | 184 nM (active) | 

SMILES | Potency | activity, negative = inhibition [%]
COc1cccc(-c2ncccn2)c1 | 14600 nM (active) | 
Clc1ccc(CNc2cc(-c3ccc4c(c3)OCO4)ncn2)cc1Cl | 4630 nM (active) | 
COc1cccc(Nc2ncc3ncc(=O)n(CCc4ccccc4)c3n2)c1 | 92.3 nM (active) | 
c1cc(-c2ccoc2)nc(-c2ccoc2)n1 | 5820 nM (active) | 
Clc1cncc(CNc2ccnc(-c3ccc4c(c3)OCO4)n2)c1 | 16400 nM (active) | 
c1nc(NCC2CC2)c2cc(-c3ccc4c(c3)OCO4)ccc2n1 | 32.8 nM (active) | 
Clc1ccc(CNc2nccc(-c3ccc4c(c3)OCO4)n2)cc1 | 51.9 nM (active) | 
COc1cccc(-c2ccnc(NCc3ccc(Cl)c(Cl)c3)n2)c1 | 3680 nM (active) | 
Clc1cc(Cl)cc(CNc2ncncc2-c2ccc3c(c2)OCO3)c1 | 130 nM (active) | 
c1cncc(CNc2nccc(-c3ccc4cn[nH]c4c3)n2)c1 | 41.2 nM (active) | 
c1ccc2ncc(CNc3ccnc(-c4ccc5c(c4)OCO5)n3)cc2c1 | 29200 nM (active) | 
O=c1cnc2cnc(Nc3ccccc3)nc2n1CCc1ccccc1 | 184 nM (active) | 
Cc1c(-c2ccnc(Nc3cc(Br)cc(C(F)(F)F)c3)n2)sc(=O)n1C | 51.9 nM (active) | 
c1cc(-c2ccc3c(c2)OCO3)nc(Nc2ccc3c(c2)OCO3)n1 | 116 nM (active) | 
Clc1ccc(CNc2ncncc2-c2ccc3c(c2)OCO3)cc1 | 5820 nM (active) | 
c1nc(NCC2CCOC2)c2cc(-c3ccc4c(c3)OCO4)ccc2n1 (stereo not given) | 58.2 nM (active) | 
Clc1ccc(CNc2ccnc(-c3cccnc3)n2)cc1 | 16400 nM (active) | 
Cc1c(-c2ccnc(NCc3cccnc3)n2)sc(=O)n1C | 46.3 nM (active) | 
c1cncc(CNc2ccnc(-c3ccc4ccccc4c3)n2)c1 | 14600 nM (active) | 
c1cc(CNc2ccnc(-c3ccc4c(c3)OCO4)n2)ccn1 | 16400 nM (active) | 
